{
  "source": "PubChem BioAssay AID430",
  "about": "(Sanford-Burnham Center for Chemical Genomics, 2006)",
  "note": "About 1,100 (1.7%) of roughly 63,000 compounds were called active. This is one part of a sample in which actives are shown more often than they occur. Rule as the data show it: active = cytotoxicity above about 50%; inactive = the rest. Results with a measured potency or affinity are listed apart.",
  "data": [
    {"assay": "HPDE-C7 pancreatic duct cell viability loss – fluorescence, HTS (AID 430);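 also: cells exposed to compound for 48 hours before viability readout; 0% = vehicle and 100% = reference cytotoxic drug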", "conditions": "HPDE-C7 pancreatic duct cells viability, at 10 µM, stronger effect = higher value", "values": [
      {"smiles": "CCc1ccc(C(=O)N2CCN(c3ccc(F)cc3)CC2)s1", "cytotoxicity": "-18.1% (inactive)"},
      {"smiles": "Cc1cccc(Nc2nc(NCc3ccco3)nc(N3CCOCC3)n2)c1", "cytotoxicity": "53% (active)"},
      {"smiles": "CN1CCN(c2nc(-c3ccccc3)nc3c2oc2ccccc23)CC1", "cytotoxicity": "-10% (inactive)"},
      {"smiles": "COc1ccc(N2CCN(CC(O)c3c[nH]c4ccc(OC)cc34)CC2C)cc1", "note": "(stereo not drawn)", "cytotoxicity": "41.3% (inactive)"},
      {"smiles": "CN1C(=O)C(O)(CC(=O)c2cccc(-n3cccc3)c2)c2ccccc21", "note": "(stereo not drawn)", "cytotoxicity": "-0.5% (inactive)"},
      {"smiles": "CC1(C)OC(=O)C(=CNc2cccc(C(=O)O)c2)C(=O)O1", "cytotoxicity": "-20.6% (inactive)"},
      {"smiles": "NC(=O)c1cc(-c2ccccc2)nc(N2CCOCC2)n1", "cytotoxicity": "11.3% (inactive)"},
      {"smiles": "C1CCN(c2nc(N3CCCCC3)nc(N3CCNCC3)n2)CC1", "cytotoxicity": "2.9% (inactive)"},
      {"smiles": "COc1ccc(-n2c(Cc3cccn3C)nnc2SCC(=O)Nc2ccccc2F)cc1", "cytotoxicity": "-11.2% (inactive)"},
      {"smiles": "O=C(CCN1CCN(CCC(=O)c2ccccc2)CC1)c1ccccc1", "cytotoxicity": "-22.9% (inactive)"},
      {"smiles": "c1csc(CSc2nc3ccccc3s2)c1", "cytotoxicity": "-16.5% (inactive)"},
      {"smiles": "COC(=O)Nc1nc2ccc(C(=O)c3ccccc3)cc2[nH]1", "cytotoxicity": "69.2% (active)"},
      {"smiles": "Cc1oc(-c2ccccc2F)nc1CS(=O)CC(=O)NCc1cccs1", "note": "(stereo not drawn)", "cytotoxicity": "-2.6% (inactive)"},
      {"smiles": "O=C(OCC(=O)N1CCN(C(=O)c2ccco2)CC1)c1ccccc1C(=O)c1ccc(Cl)cc1", "cytotoxicity": "-5% (inactive)"},
      {"smiles": "CC(C)Sc1nc2c(cnn2-c2ccccc2)c(=O)[nH]1", "cytotoxicity": "-15.9% (inactive)"},
      {"smiles": "CCCC(c1nnnn1Cc1ccc(F)cc1)N1CCN(C2CCCCC2)CC1", "note": "(stereo not drawn)", "cytotoxicity": "10.8% (inactive)"},
      {"smiles": "CCOC(=O)c1ccc2c(c1)nc(SCc1cn3ccsc3n1)n2CC", "cytotoxicity": "19.7% (inactive)"},
      {"smiles": "COc1cc2c(=O)n(Cc3ccccc3)c(=O)n(CC(=O)C(C)(C)C)c2cc1OC", "cytotoxicity": "-17.8% (inactive)"},
      {"smiles": "O=C1CC(c2ccco2)CC(O)=C1C=NCCO", "note": "(stereo not drawn)", "cytotoxicity": "5.2% (inactive)"},
      {"smiles": "CCCCCSc1nc(N2CCOCC2)c2c(c1C#N)CC(C)(C)OC2", "cytotoxicity": "1.7% (inactive)"},
      {"smiles": "CC(=O)C1=C(C)OC(N)=C(C#N)C1c1ccncc1", "note": "(stereo not drawn)", "cytotoxicity": "-7% (inactive)"},
      {"smiles": "COc1ccc(CNC(=O)C2COc3ccccc3O2)c(OC)c1", "note": "(stereo not drawn)", "cytotoxicity": "-4.4% (inactive)"},
      {"smiles": "COc1ccc(C(=O)OCn2nnc3ccccc3c2=O)cc1OC", "cytotoxicity": "6.3% (inactive)"},
      {"smiles": "COc1ccc(CN(C)C2CCCCC2)cc1", "cytotoxicity": "12.6% (inactive)"},
      {"smiles": "CCOC(=O)c1[nH]c2ccc(F)cc2c1NC(=O)C(C)N1CCc2cc(OC)c(OC)cc2C1", "note": "(stereo not drawn)", "cytotoxicity": "58.6% (active)"},
      {"smiles": "Cn1c(=O)c2c(ncn2CC(=O)N2CCCc3ccccc32)n(C)c1=O", "cytotoxicity": "-15.8% (inactive)"},
      {"smiles": "O=S(=O)(c1ccc(Oc2ccc(-c3nnco3)cc2)nc1)N1CCC(Cc2ccccc2)CC1", "cytotoxicity": "62.7% (active)"},
      {"smiles": "O=C1c2oc3ccc(Cl)cc3c(=O)c2C(c2cccc(Br)c2)N1CCO", "note": "(stereo not drawn)", "cytotoxicity": "0.8% (inactive)"},
      {"smiles": "CC(C)c1nc(N2CCN(C(=O)c3ccco3)CC2)c2c3c(sc2n1)CCCC3", "cytotoxicity": "-21.7% (inactive)"},
      {"smiles": "CC(=O)Oc1cc2c(C(C)=O)coc2c2ccccc12", "cytotoxicity": "4.5% (inactive)"},
      {"smiles": "CC(NC(=O)c1ccc(CS(=O)(=O)Cc2ccccc2F)o1)c1ccc2c(c1)OCCO2", "note": "(stereo not drawn)", "cytotoxicity": "-10.6% (inactive)"},
      {"smiles": "COc1ccc(CN(C(=O)CSc2nnc(-c3ccc(F)cc3)o2)c2ccc(F)cc2)cc1", "cytotoxicity": "3% (inactive)"},
      {"smiles": "Cc1cccc(C)c1NC(=O)c1cc(S(=O)(=O)N2CCOCC2)ccc1F", "cytotoxicity": "-47.4% (inactive)"},
      {"smiles": "Nc1nc(NC(=O)c2ccco2)nn1-c1ccccc1", "cytotoxicity": "2% (inactive)"},
      {"smiles": "CC(=O)c1cc(-c2ccccc2)n(CCC(=O)NCc2cccs2)c1C", "cytotoxicity": "-24% (inactive)"},
      {"smiles": "O=C1CC(c2ccc3c(c2)OCO3)c2cc3c(cc2N1)OCO3", "note": "(stereo not drawn)", "cytotoxicity": "-5.6% (inactive)"},
      {"smiles": "CCCC(=O)Nc1nnc(-c2ccc(Cl)s2)o1", "cytotoxicity": "1.2% (inactive)"},
      {"smiles": "CN1CCN(/C=C2\\SC(=S)NC2=O)CC1", "cytotoxicity": "-23.4% (inactive)"},
      {"smiles": "Cc1ccccc1C(=O)Nc1nnc(-c2ccc(F)cc2)o1", "cytotoxicity": "18.7% (inactive)"},
      {"smiles": "Clc1ccc(OCCn2ccnc2)c(Cl)c1", "cytotoxicity": "-13.9% (inactive)"},
      {"smiles": "O=C(NC1CCCc2ccccc21)C1CCN(S(=O)(=O)c2cccc3nonc23)CC1", "note": "(stereo not drawn)", "cytotoxicity": "-29.1% (inactive)"},
      {"smiles": "c1ccc(-c2cn3nc(-c4ccccc4)sc3n2)cc1", "cytotoxicity": "-10.8% (inactive)"},
      {"smiles": "CCOc1cccc(C(=O)Nc2ccc(N3CCN(S(C)(=O)=O)CC3)cc2)c1", "cytotoxicity": "-6.2% (inactive)"},
      {"smiles": "C=COC(=O)CSc1nc(-c2cccs2)ccc1C#N", "cytotoxicity": "26.7% (inactive)"},
      {"smiles": "O=C(c1ccco1)N1CCN(Cc2ccc(Cl)cc2)CC1", "cytotoxicity": "-3.7% (inactive)"},
      {"smiles": "O=C(Nc1ccc(S(=O)(=O)N2CCCc3ccccc32)cc1)C1CCCO1", "note": "(stereo not drawn)", "cytotoxicity": "3% (inactive)"},
      {"smiles": "COc1ccc(-c2nc3ccccc3c(=O)n2CCCn2ccnc2)cc1", "cytotoxicity": "-0.2% (inactive)"},
      {"smiles": "Clc1ccc(-n2nnnc2Sc2ncnc3sccc23)cc1", "cytotoxicity": "4.6% (inactive)"},
      {"smiles": "CCn1c(=O)cc(C(=O)OC)sc1=Nc1ccc(F)c(F)c1", "cytotoxicity": "17.4% (inactive)"},
      {"smiles": "O=C(NCCCN1CCN(CCCNC(=O)c2ccc(F)cc2)CC1)c1ccc(F)cc1", "cytotoxicity": "-6.2% (inactive)"},
      {"smiles": "COc1cccc(CNC(=O)Cn2c(=O)oc3ccccc32)c1OC", "cytotoxicity": "-4.3% (inactive)"},
      {"smiles": "Cc1cc(NC(=O)CSc2nnc3c(C)cc4c(C)ccc(C)c4n23)no1", "cytotoxicity": "64.6% (active)"},
      {"smiles": "Oc1ccc2oc3c(c2c1/C=N/n1cnnc1)CCCC3", "cytotoxicity": "-15.1% (inactive)"},
      {"smiles": "CCOC(=O)c1csc(Nc2nc3ccc(F)cc3s2)n1", "cytotoxicity": "40.1% (inactive)"},
      {"smiles": "COc1ccc(C(=O)Nc2nnc(-c3ccccc3)o2)cc1OC", "cytotoxicity": "-9.5% (inactive)"},
      {"smiles": "N#Cc1nc(-c2ccc(OCc3ccc(Cl)cc3)cc2)oc1NCc1cccnc1", "cytotoxicity": "53.4% (active)"},
      {"smiles": "COc1ccc(C2C3=C(Nc4ncnn42)c2ccccc2CCC3)cc1", "note": "(stereo not drawn)", "cytotoxicity": "-20.3% (inactive)"},
      {"smiles": "COC(=O)/C(=C1/Oc2cc(C)oc(=O)c2S1)C(F)(F)F", "cytotoxicity": "76.7% (active)"},
      {"smiles": "CCCCc1ccc(NC(=O)CSC2=C(C#N)C(c3ccco3)C3=C(CCCC3=O)N2)cc1", "note": "(stereo not drawn)", "cytotoxicity": "72.2% (active)"},
      {"smiles": "Cc1ccc(C2(C(F)(F)F)NC(=O)N3CCN=C3S2)cc1", "note": "(stereo not drawn)", "cytotoxicity": "81.6% (active)"},
      {"smiles": "c1coc(CNc2nc(N3CCCCC3)nc3ccccc23)c1", "cytotoxicity": "25.2% (inactive)"},
      {"smiles": "CCC(=O)N=c1sc2c(OC)ccc(OC)c2n1C", "cytotoxicity": "1.2% (inactive)"},
      {"smiles": "CC1=NOC2(C1)N(C)c1ccccc1C2(C)C", "note": "(stereo not drawn)", "cytotoxicity": "-10.1% (inactive)"}
    ]}
  ]
}
